Compounds with a hit are over-represented: about 5.4% of the library has one in this group of screens.
IMPase cell inh: qHTS Assay for Identifying the Cell-Membrane Permeable IMPase Inhibitors; CHO-M1 cells, IP1 accumulation, HTRF TR-FRET ratio; inhibition (IP1 accumulation), % at 46.1 µM; 120,000 tested, under 10 active; AID 901, 2007; active = well fitted curve in the direction sought with a large enough effect in the signal ratio, not every such curve was filed as active; inconclusive = small, poorly fitted or top-dose-only effect, or a change in a side signal; inactive = no such curve, though single readings can be large or run the other way; the % refers to the signal ratio;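 also: cells stimulated with carbachol in lithium chloride buffer; higher means more IMPase inhibition seen as more IP1 and lower FRET ratio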
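CHO-M1 cells (CHO stably expressing M1 receptor), compound up to 46 uM final, stimulated with carbachol (50 uM as added) in buffer with 50mM LiCl, pH 7.4, 30 min at 37C. Cytosolic IP1 read by TR-FRET; AC50 from Hill fits.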
PNC assembly inh: High Content Assay for Compounds that inhibit the Assembly of the Perinucleolar Compartment; activity change (PNC), negative = inhibition, % at 10 µM; PC3M PTB-GFP, PNC prevalence imaging, 16 h; active compounds read low; actives 3.1% (n = 140,000);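 active = readout at or below -70, meaning at least 70% loss of cells showing the perinucleolar compartment, a nuclear body marking cancer cells; inconclusive = readout between -30 and a set limit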
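Compounds are pinned in duplicate onto adhered PC3M cells stably expressing GFP-tagged PTB and incubated 16 h at 37 C. Cells are then fixed, nuclei stained with Hoechst, and PNC-positive cells counted.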
HPGD block: qHTS Assay for Inhibitors of HPGD (15-Hydroxyprostaglandin Dehydrogenase); AID 894, 2007; actives 4.3% (n = 150,000); Potency, µM, actives largely listed as inhibitors; purified HPGD, NADH fluorescence kinetic, PGE2 substrate; 15-hydroxyprostaglandin dehydrogenase [NAD(+)] (Homo sapiens), P15428; active = well fitted inhibition curve with a large enough effect, not every such curve was filed as active; inconclusive = small, poorly fitted or top-dose-only effect, or another doubt; inactive = no such curve, though single readings can be large or run the other way
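NADH formation kinetics: reaction with 30 uM PGE2 and 1 mM NAD+ (final), 20 nM enzyme, Tris-HCl pH 8 with Tween 20, after 15 min compound preincubation at room temperature. Fluorescence change, last versus first of five reads.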
15-hLO-2 inh: qHTS Assay for Inhibitors of 15-hLO-2 (15-human lipoxygenase 2) | Potency, µM (titrated, usually from 57.1 µM), actives largely listed as inhibitors | purified 15hLO-2, xylenol orange hydroperoxide absorbance | Polyunsaturated fatty acid lipoxygenase ALOX15B (Homo sapiens), O15296 | actives 0.56% (n = 110,000); also: nearly all actives have a fitted effect of over 60% in size
Target sequence (O15296 whole entry, looked up): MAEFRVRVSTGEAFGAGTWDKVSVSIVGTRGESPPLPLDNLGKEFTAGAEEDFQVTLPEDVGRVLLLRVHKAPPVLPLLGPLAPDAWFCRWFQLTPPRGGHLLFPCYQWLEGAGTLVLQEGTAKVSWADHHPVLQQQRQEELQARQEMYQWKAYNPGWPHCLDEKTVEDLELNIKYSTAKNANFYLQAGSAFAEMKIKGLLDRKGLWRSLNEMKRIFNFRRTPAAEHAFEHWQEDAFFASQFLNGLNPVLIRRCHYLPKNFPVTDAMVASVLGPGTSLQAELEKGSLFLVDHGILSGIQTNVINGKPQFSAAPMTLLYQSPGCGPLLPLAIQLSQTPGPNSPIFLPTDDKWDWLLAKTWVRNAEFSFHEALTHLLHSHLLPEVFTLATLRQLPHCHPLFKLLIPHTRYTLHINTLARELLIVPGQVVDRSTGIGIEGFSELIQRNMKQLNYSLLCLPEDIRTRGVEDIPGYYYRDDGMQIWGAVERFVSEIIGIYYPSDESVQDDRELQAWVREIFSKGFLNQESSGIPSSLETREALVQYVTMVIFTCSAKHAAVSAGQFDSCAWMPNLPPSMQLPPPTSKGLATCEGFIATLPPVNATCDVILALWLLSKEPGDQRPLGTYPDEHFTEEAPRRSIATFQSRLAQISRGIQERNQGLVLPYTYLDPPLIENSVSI
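Enzyme 50 nM, AA 45 uM, 25 mM Hepes pH 7.5 + 0.01% Triton X-100; cpd preinc 15 min RT, rxn 90 min RT; stop/detect with 200 uM XO + 300 uM Fe(II) in 50 mM H2SO4, 30 min; A573/A405.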
ALOX12 inhib: qHTS Assay for Inhibitors of 12-hLO (12-human lipoxygenase); Polyunsaturated fatty acid lipoxygenase ALOX12 (Homo sapiens), P18054; purified 12-hLO, xylenol orange hydroperoxide absorbance; Potency, µM (highest dose often 57.1 µM), actives largely listed as inhibitors; actives 0.12% (n = 150,000); also: nearly all actives have a fitted effect of over 55% in size
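150 nM 12hLO, 25 mM Hepes pH 7.0 + 0.01% Triton X-100; cpd preinc 15 min RT; 40 uM arachidonic acid, 30 min RT; Fe-XO 30 min; A573/A405 ratio as read-out.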
IMPase Li inh: qHTS Assay for Identifying the Cell-Membrane Permeable IMPase Inhibitors: Potentiation with Lithium. AID 1457, 2008. CHO-M1 cells, IP1 TR-FRET (IP-One), carbachol + lithium. Potency, µM (doses to about 59.4 µM), usual class: inhibitors. actives 0.35% (n = 210,000);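 also: IP1 builds up when IMPase is blocked and the TR-FRET signal falls; nearly all actives have a fitted effect of over 50% in size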
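CHO cells stably expressing M1 receptor (2000/well, cultured 16–30 h) treated 30 min at 37C with compound plus low lithium. Cytosolic IP1 by TR-FRET (665/620 ratio and 620 channel) after 10 min lysis; AC50 by Hill fit.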
Each line names hits and unclear results; the compound was inactive in the other large screens. Unless noted, calls follow the shape of the dose curve; as a rule, active = well fitted curve in the direction sought with a large enough effect; inconclusive = small, poorly fitted or top-dose-only effect, or another doubt; inactive = no such curve, though single readings can be large; an effect the other way counts as inactive or inconclusive.

COC(=O)c1cccc(-n2nnnc2SCC(=O)Nc2nc3c(s2)CCCC3)c1	HPGD block 20µM
CCn1nc(C(=O)NNC(=O)COc2ccccc2C)c2ccccc2c1=O	PNC assembly inh -113.4 (no result: IMPase cell inh, 15-hLO-2 inh)
Cc1cccc2sc(NC(=O)CN3C(=O)c4ccccc4C3=O)nc12	PNC assembly inh inconclusive (no result: 15-hLO-2 inh)
CCc1ccc(C(=O)N2CCCC2)s1	PNC assembly inh inconclusive, HPGD block 16µM
COc1ccccc1CNC(=O)c1ccc(Br)o1	PNC assembly inh inconclusive, HPGD block 40µM (no result: IMPase cell inh)
N#Cc1ccccc1NC(=O)Nc1cccc(Cl)c1	PNC assembly inh inconclusive
COc1ccccc1-c1nc(-c2ccccn2)no1	none
Cc1cc(Cl)c(OCCOCCN2CCCCC2)c(Br)c1	PNC assembly inh -101.7 (no result: IMPase cell inh, 15-hLO-2 inh)
COc1ccc(/C=N/NC(=O)COc2ccccc2-c2ccccc2)cc1	PNC assembly inh -114.6
CCN1CCN(C(=O)NC(C(=O)NC2C(=O)N3C(C(=O)O)=C(CSc4nnnn4C)CSC23)c2ccc(O)cc2)C(=O)C1=O (stereo not given)	none (no result: IMPase cell inh, PNC assembly inh)
CCOC(=O)C[n+]1c(C)sc2ccc(OC)cc21	HPGD block 20µM, 15-hLO-2 inh inconclusive
CCSc1nnc(NC(=O)C(C)C)s1	none
Cc1ccc2sc(NC(=O)CN3C(=O)c4ccccc4C3=O)nc2c1C	PNC assembly inh -119 (no result: IMPase cell inh, 15-hLO-2 inh)
O=S(=O)(c1ccccc1)N1CCN(c2nc3ccccc3s2)CC1	PNC assembly inh inconclusive, IMPase Li inh 11µM
Cc1ccc(-c2c3c(=O)n(C)c(=O)n(C)c3c3c(C)nc4ccccc4n23)cc1	none (no result: PNC assembly inh, HPGD block, 15-hLO-2 inh, ALOX12 inhib, IMPase Li inh)
O=C(CCN1C(=O)c2ccccc2C1=O)Nc1ccccn1	PNC assembly inh -88
O=C1c2ccccc2C(=O)N1Cc1nn2c(-c3ccc(Cl)cc3)nnc2s1	IMPase cell inh inconclusive, PNC assembly inh inconclusive, IMPase Li inh 11.2µM
CCC1CCCCN1CC(=O)N1CCCc2c1c(=O)oc1ccc(OCc3ccccc3)cc21 (stereo not given)	none (no result: PNC assembly inh, HPGD block, 15-hLO-2 inh, ALOX12 inhib, IMPase Li inh)
NS(=O)(=O)c1ccc(N=Nc2c(=O)[nH]n3c(=O)c4c([nH]c23)CCCC4)cc1	none (no result: IMPase cell inh, PNC assembly inh, HPGD block, 15-hLO-2 inh, ALOX12 inhib)
Cc1cc(/C=C2/NC(=O)NC2=O)c(C)n1-c1sc2c(c1C#N)CCCC2	PNC assembly inh inconclusive, HPGD block 18µM, 15-hLO-2 inh inconclusive
COCC(C)NC(=O)c1cccc([N+](=O)[O-])c1 (stereo not given)	none (no result: IMPase cell inh, PNC assembly inh, HPGD block, 15-hLO-2 inh, ALOX12 inhib)
CS(=O)c1ccccc1COC(=O)Nc1ccc(Cl)cc1 (stereo not given)	PNC assembly inh -80
COc1ccc(C)cc1NS(=O)(=O)c1ccc2c3c(cccc13)C(=O)N2	none (no result: PNC assembly inh, HPGD block, 15-hLO-2 inh, ALOX12 inhib, IMPase Li inh)
CCCCNC(=O)Cn1cnc2sc(C(=O)OCC)c(C)c2c1=O	none
COc1ccc(NC(=O)c2csc(Cc3ccc(Cl)cc3)n2)cc1	none (no result: IMPase cell inh, PNC assembly inh, HPGD block, 15-hLO-2 inh, ALOX12 inhib)
Cc1cc(C(C)(C)C)cc(CNC2CCCCC2)c1O	none (no result: IMPase cell inh, PNC assembly inh)
CCCCOc1ccccc1C1CC(=O)Nc2ccc3ccccc3c21 (stereo not given)	none (no result: PNC assembly inh, HPGD block, 15-hLO-2 inh, ALOX12 inhib, IMPase Li inh)
CCOC(=O)c1ccc(NC(=O)CSc2nccn2-c2ccc(OCC)cc2)cc1	none (no result: PNC assembly inh, HPGD block, 15-hLO-2 inh, ALOX12 inhib, IMPase Li inh)
O=C(CN1C(=O)CCC1=O)Nc1cccc(NC(=O)CN2C(=O)CCC2=O)c1	none (no result: IMPase cell inh, PNC assembly inh, HPGD block, 15-hLO-2 inh, ALOX12 inhib)
CC(=O)Nc1ccc(S(=O)(=O)Nc2ccc([N+](=O)[O-])cc2)cc1	HPGD block 22.4µM (no result: IMPase cell inh, PNC assembly inh)
Cc1ccco1	none (no result: IMPase cell inh, PNC assembly inh)
CC1CCN(C(=O)c2ccc(-n3cnnn3)cc2)CC1	IMPase cell inh inconclusive, HPGD block 18µM (no result: 15-hLO-2 inh)
CCSc1nnc(NC(=O)c2cc3c(s2)CCCC3)s1	PNC assembly inh inconclusive, HPGD block inconclusive, IMPase Li inh 5.6µM
C=CCOc1cccc(C2C(C(=O)c3ccco3)=C(O)C(=O)N2CCN(CC)CC)c1 (stereo not given)	PNC assembly inh -133.8
CNc1ccccc(C(=O)/C=C/c2ccccc2OC)c1=O	HPGD block 13µM (no result: IMPase cell inh, 15-hLO-2 inh)
Cc1cc(C)c2[nH]c(=O)c(CN(Cc3ccco3)C(=O)c3cccs3)cc2c1	HPGD block inconclusive
COc1ccccc1N(O)C1CC(=O)N(c2ccc(F)cc2)C1=O (stereo not given)	HPGD block 22µM
CC/C(C)=N\N=C\c1c(O)n(CC)c2cc(C3=NNC(=O)CC3)ccc12	HPGD block 32µM (no result: IMPase cell inh, 15-hLO-2 inh)
Nc1ncn([C@H]2O[C@@H](CO)[C@@H](O)[C@@H]2O)c(=O)n1	none (no result: PNC assembly inh)
O=C(COC(=O)CCCN1C(=O)c2cccc3cccc(c23)C1=O)Nc1cccc(C(F)(F)F)c1	PNC assembly inh -106, HPGD block inconclusive (no result: IMPase cell inh, 15-hLO-2 inh)
CCCCNC(=O)c1ccc(CNc2c(N3CCC(C(=O)OCC)CC3)c(=O)c2=O)cc1	PNC assembly inh inconclusive, HPGD block 3.5µM (no result: 15-hLO-2 inh)
O=C(NC1CCCCC1NC(=O)c1ccco1)c1ccco1 (stereo not given)	PNC assembly inh -85
CC[C@H](C)[C@@H]1O[C@]2(CC[C@@H]1C)C[C@H]1C[C@H](CC=C(C)[C@@H](O[C@H]3C[C@H](OC)[C@H](O[C@H]4C[C@H](OC)[C@H](O)[C@H](C)O4)[C@H](C)O3)[C@@H](C)C=CC=C3CO[C@@H]4[C@@H](O)C(C)=C[C@H](C(=O)O1)[C@@]34O)O2	none (no result: PNC assembly inh, HPGD block, IMPase Li inh)
COc1ccc(-c2cc(C(=O)N/N=C/c3ccc(O)cc3)[nH]n2)cc1	HPGD block inconclusive (no result: IMPase cell inh, PNC assembly inh, 15-hLO-2 inh, IMPase Li inh)
CC1=NN(c2ccc(C(=O)O)cc2)C(=O)/C1=C\c1ccc(OC(=O)c2cccs2)cc1	none (no result: IMPase cell inh, PNC assembly inh, HPGD block, 15-hLO-2 inh, ALOX12 inhib)

Assay outcomes: PubChem BioAssay, National Center for Advancing Translational Sciences (NCATS)
